SARS PLP yeast = SARS-CoV PLP inhibition in yeast; S. cerevisiae expressing SARS-CoV PLpro, growth rescue; Potency, µM (doses to about 32.9 µM), usual class: activators; actives 0.19% (n = 330,000); calls by dose curve; note: nearly all actives have a fitted effect of over 55% in size
Pf growth 48h = inhibits P. falciparum growth in the first generation, 48 h; Potency, µM (highest dose often 28.7 µM), hits mostly inhibitors; actives 5.9% (n = 310,000); AID 504832; P. falciparum luciferase growth in erythrocytes, 48 h
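Erythrocytes infected with P. falciparum carrying an integrated firefly luciferase reporter (2% hematocrit, 0.1% parasitemia final) were exposed to compounds in RPMI 1640 with 0.5% Albumax at 37 C, 5% CO2. Growth inhibition was scored as reduced luminescence.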
Sm TGR block = S. mansoni TGR enzyme inhibition | Potency, µM (top dose mostly 114 µM), hits mostly inhibitors | purified TGR, DTNB reduction, TNB absorbance 405 nm | AID 485364 | actives 3% (n = 360,000); note: nearly all actives have a fitted effect of over 60% in size
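TGR 20 nM + NADPH 100 uM (dispensed conc.), cpd preinc 15 min RT; start with NADPH (500 uM addition) then DTNB (15 mM addition). Kinetic TNB absorbance, 405 nm filter. Four-parameter Hill fit across titration.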
Pf growth 96h = P. falciparum growth inhibition at 96 hour, primary screen for plastid delayed-death inhibitors; P. falciparum luciferase reporter growth, 96 h; Potency, µM (top dose mostly 28.7 µM), hits mostly inhibitors; actives 6.9% (n = 320,000); AID 504834
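Erythrocytes infected with luciferase-expressing P. falciparum were dispensed at 2% hematocrit and 0.05% parasitemia (final), then incubated with compounds 96 hours at 37 C in 5% CO2. Luminescence after detection reagent addition reported growth.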
Numbers stand for hits; 0 = inactive; ? = inconclusive; - = no result given. In the library only some 12% were active in any assay of this set; here they are far more common. Unless noted, calls come from the whole dose curve; as a rule, active = well fitted curve in the direction sought with a large enough effect; inconclusive = small, poorly fitted or top-dose-only effect, or another doubt; inactive = no such curve, though single readings can be large; an effect the other way counts as inactive or inconclusive.

SMILES	SARS PLP yeast	Pf growth 48h	Sm TGR block	Pf growth 96h
COc1cc(C(CCN2CCCC2)c2c(OC)cc(OC)c3c(-c4ccccc4)cc(=O)oc23)cc(OC)c1OC (stereo not drawn)	0	2.33µM	0	1.85µM
CCOC(=O)C1=C(Nc2ccc(C)cc2)CC(C)(O)C(C(=O)OCC)C1c1ccccc1 (stereo not drawn)	0	12µM	0	13µM
Cc1ccc(C(C)CCN2CCC(n3nccc3NC(=O)c3ccccc3)CC2)o1 (stereo not drawn)	?	0	35µM	0
O=C(C#Cc1ccccc1)c1ccc([N+](=O)[O-])cc1	0	-	0.316µM	?
CC(C)c1ccc(NC(=S)Nc2ccc3cn[nH]c3c2)cc1	0	0	0	0
O=C(COC(=O)c1cncc(Br)c1)NCc1ccco1	0	?	25.1µM	?
COc1ccc(NC(=O)[C@H](C)NC(=O)C2CCN(S(=O)(=O)c3ccc(C)cc3)CC2)cc1	0	0	0	?
CCCCN(CC)c1nc(-c2ccccc2F)nc2ccccc12	-	-	0	-
CC(C)(C)OC(=O)NCc1ccc(CNC(=O)c2[nH]cnc2C(=O)N[C@@H](Cc2ccccc2)C(=O)OCc2ccccc2)cc1	0	?	0	3.29µM
Cc1cccc(S(=O)(=O)c2c(N)n(-c3ccccc3)c3nc4ccccc4nc23)c1	0	?	0	9.28µM
CCCCOc1ccc(CNC(=O)c2cnc3sc(N4CCC(C)CC4)nn3c2=O)cc1	-	-	0	-
Cn1c(=O)c2c(O)cc(=O)n(-c3ccccc3)c2n(C)c1=O	0	0	0	0
CCOC(=O)N1CCN(S(=O)(=O)c2ccc(C(=O)NNc3nc4c(C)cc(C)cc4s3)cc2)CC1	?	?	0	?
CC1=CC(C)(C)N(C(=O)CSc2nnc(C)s2)c2ccc(C)cc21	0	0	0	?
CC(Oc1cccc(Br)c1)C(=O)NNC(=O)CCNC(=O)c1ccccc1Cl (stereo not drawn)	0	0	0	0
COc1ccc(CCN2C(=O)c3oc4cc(C)cc(C)c4c(=O)c3C2c2ccc(F)cc2)cc1OC (stereo not drawn)	-	-	0	-
COc1cccc(C2C=C(c3ccc(C)cc3)Nc3c(C(=O)Nc4ccc(F)cc4)cnn32)c1OC (stereo not drawn)	-	-	0	-
CCOc1nc(Nc2ccc(OC)c(Cl)c2)nc(OCC)n1	0	-	0	13µM
C=CCCC(=O)N1CCCC(Cc2cccc(Cl)c2)(C(=O)OCC)C1 (stereo not drawn)	0	0	?	11.7µM
Oc1ccccc1C1=Nc2nc3ccccc3n2C(c2ccccc2)C1 (stereo not drawn)	0	?	10µM	0
C=CCNC(=O)c1ccccc1NC(=O)C1CC(=O)N(C(C)C)C1 (stereo not drawn)	0	0	17.8µM	0
Cc1c(CCOC(=O)CC23CC4CC(CC(C4)C2)C3)sc[n+]1Cc1ccccc1	0	7.4µM	0	?
CCN(CC)CCN1C(=O)C(O)=C(C(=O)c2ccco2)C1c1ccccn1 (stereo not drawn)	0	-	44.7µM	-
COc1ccccc1NC(=O)Cn1c(SCC(=O)NCc2ccccc2)nc2ccccc21	-	-	0	-
CCCCN(CC)CCCNC(=O)c1cc2c(-c3ccc(OC)c(OC)c3)nn(C)c2s1	0	2.6µM	0	?
SMILES	SARS PLP yeast	Pf growth 48h	Sm TGR block	Pf growth 96h
CN(C)CC#CCC(O)(c1ccccc1)c1ccccc1	0	0	0	0
CC(C)c1ccc(NC(=O)c2cc(S(=O)(=O)NC3CCCCC3)ccc2F)cc1	-	-	0	-
CCCCCCOC(=O)CCn1[nH]c(=O)c2ccccc2c1=O	0	?	0	0
O=C(NCC1CCCO1)C(c1ccc(F)cc1)N(CC1CCCO1)C(=O)c1ccc(-c2ccccc2)[nH]1 (stereo not drawn)	0	2.1µM	0	0
CC(C)OC(=O)C1C(=O)CC(C)(O)C(C(=O)OC(C)C)C1c1ccc(F)cc1 (stereo not drawn)	0	-	0	?
Cc1cc(C)c(C(=O)OCC(=O)Nc2cccc(S(=O)(=O)N3CCCCC3)c2)c(C)c1	0	?	0	?
Cc1ccc(-c2ccc(CCC(=O)O)n2C(C)C)cc1	0	-	25µM	?
CCOc1ccc(C(=O)c2cn(Cc3ccc(Cl)cc3)c3cc(OC)c(OC)cc3c2=O)cc1	-	-	0	-
COc1cccc(-c2nnc3n2N=C(c2cc(OC)ccc2OC)CS3)c1	0	?	0	?
NC(=O)c1ccccc1NC(=O)CS(=O)(=O)Cc1ccccc1	0	0	0	9.3µM
Cc1ccccc1-c1nc(C(=O)NCC2CCCO2)cc2c1[nH]c1ccccc12 (stereo not drawn)	0	?	0	11.7µM
CC1=Nc2ccccc2N=C(NC(=O)CN2CCN(c3ccccc3)CC2)C1c1ccccc1 (stereo not drawn)	0	5.9µM	0	?
Cc1ccc(-n2c(N)c(S(=O)(=O)c3ccccc3)c3nc4ccccc4nc32)cc1	0	0	0	?
Cc1nc(N2CCCC2)c2c(C(=O)Nc3ccc(Br)cc3F)c(C)oc2n1	-	-	0	-
COc1ccc(NC(C)=O)cc1NC(=O)c1cccc(C(F)(F)F)c1	0	0	0	0
CCOCCCn1c(=N)c(C(=O)NCc2ccccc2)cc2c(=O)n3ccccc3nc21	-	-	0	-

High-throughput results from PubChem BioAssay.
